In the library only some 28% were active in any assay of this set; here they are far more common.
CYP2C19 inhib: inhibitors of human CYP2C19; P33261; CYP2C19 Supersomes, luciferin-H EGE luminescence, 30 min; inhibition, % at 5 µM; 96,000 tested, 21% active; AID 778;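 active = CYP2C19 inhibition above a set limit at 5 µM in the primary screen, cut at about 50% in these data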;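 note: plate controls were negative control wells for no effect and 2.5 mM tranylcypromine positive control for full effect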
CYP2C9 inhib: blocks human cytochrome P450 2C9; CYP2C9 Supersomes, luciferin-H conversion, luminescence; 96,000 tested, 20% active; AID 777; inhibition, % at 5 µM;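 active = blocking of liver enzyme CYP2C9 beyond about 50% at 5 µM, limit read from the data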
PLK1 kinase inh: PLK1 (human) kinase inhibition. AID 619. 97,000 tested, 0.53% active. recombinant PLK1 kinase, TR-FRET peptide phosphorylation. P53350. inhibition, % at 10 µM;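 active = inhibition of 50% or more in the single-concentration screen; inactive = inhibition below 50%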;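 note: 0% = DMSO max control and 100% = H-89 dihydrochloride min control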
Target sequence (P53350 whole entry, looked up): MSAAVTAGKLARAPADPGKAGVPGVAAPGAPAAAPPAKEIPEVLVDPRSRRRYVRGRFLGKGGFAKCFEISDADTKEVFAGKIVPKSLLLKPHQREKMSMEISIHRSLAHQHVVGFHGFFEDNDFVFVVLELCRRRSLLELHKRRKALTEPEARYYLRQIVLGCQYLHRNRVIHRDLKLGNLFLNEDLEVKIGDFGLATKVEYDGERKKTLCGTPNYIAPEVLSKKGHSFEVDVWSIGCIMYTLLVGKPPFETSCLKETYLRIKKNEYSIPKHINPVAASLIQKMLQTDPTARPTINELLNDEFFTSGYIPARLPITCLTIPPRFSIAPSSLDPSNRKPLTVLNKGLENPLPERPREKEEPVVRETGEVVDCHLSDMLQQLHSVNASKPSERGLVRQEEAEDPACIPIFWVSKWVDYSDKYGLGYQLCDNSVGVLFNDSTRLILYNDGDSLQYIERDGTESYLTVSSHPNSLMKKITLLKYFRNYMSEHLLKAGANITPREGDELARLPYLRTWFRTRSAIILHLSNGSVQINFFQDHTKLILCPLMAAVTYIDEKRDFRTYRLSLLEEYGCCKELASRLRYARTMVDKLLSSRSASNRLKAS
PLK1 PBD inh: Plk1 (human) PBD binding inhibition | P53350 | Plk1 PBD phosphopeptide binding, fluorescence polarization | inhibition, %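 (tested at about 20 µM)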 | 97,000 tested, 0.13% active | AID 693; in the data active = inhibition above about 34%, passing the limit was not always enough
CYP2C19 act: increases human CYP2C19 enzyme activity. P33261. recombinant CYP2C19, luciferin-H EGE luminescence; stronger effect = higher value; 0 = fully inhibited enzyme, 1 = untreated enzyme. activation factor at 5 µM. 96,000 tested, under 10 active;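 active = activation factor of at least 2 at 5 µM in the primary screen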;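 note: 0 = wells with 2.5 mM tranylcypromine and 1 = vehicle-only wells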
CYP2C9 activ: CYP2C9 (human) activation. 96,000 tested, 1.4% active. AID 1024. recombinant CYP2C9, luciferin-H conversion, luminescence; stronger effect = higher value; factor 1 = untreated enzyme, 0 = blocked. P11712. activation factor at 5 µM;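 active = activation factor of 2 or more for CYP2C9 at a 5 µM dose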;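 note: 0 = sulfaphenazole-blocked wells and 1 = vehicle-only wells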
* marks the source's active call; other numbers are inactive results; / = not tested or not shown.

SMILES	CYP2C19 inhib	CYP2C9 inhib	PLK1 kinase inh	PLK1 PBD inh	CYP2C19 act	CYP2C9 activ
CCOCCCNC(=S)N1C2CCC1CC(NC(=O)NC1CCCCC1)C2 (stereo not drawn)	-0.5	-7.4	-2.3	14.0	1	1.1
CCC(C(=O)Nc1nccs1)c1ccccc1 (stereo not drawn)	68.9*	9.3	/	/	0.3	0.9
Cc1cccc2cc(COC(=O)C(C)(C)C)c(=O)[nH]c12	20.2	-32.7	-6.9	-16.0	0.8	1.3
COC(=O)c1ccc(OC)c(CSc2nnc(-c3ccc(C(C)(C)C)cc3)o2)c1	90.3*	84.0*	-6.6	-26.4	0.1	0.2
COc1ccc(-c2cc(C3CC3)nc3sc(C#N)c(N)c23)cc1	57.2*	58.8*	-12.7	-6.6	0.4	0.4
CCc1nnc2n1N=C(c1ccc(-c3cc(Cl)ccc3Cl)o1)CS2	30.7	37.1	5.3	16.0	0.7	0.6
Cc1nnc(NC(=O)COc2ccccc2)s1	13.2	22.4	5.8	-27.7	0.9	0.8
O=C(CN1CCOCC1)Nc1ccccc1C(=O)O	-7.5	5.6	-11.8	-5.0	1.1	0.9
COC(=O)c1c(-c2cccs2)csc1NC(=O)CN1CCOCC1	94.1*	96.0*	-10.2	-1.2	0.1	0
COc1cc(/C=C2/N=C(C3CCCCC3)OC2=O)cc(OC)c1OC	4.9	62.2*	-6.0	-16.7	1	0.4
O=C(NCC1CCCO1)c1ccc(S(=O)(=O)N2CCC(c3nc4ccc(Cl)cc4[nH]3)CC2)cc1 (stereo not drawn)	/	/	7.6	5.0	/	/
CCNc1nc(OC)nc(Oc2ccc(=O)n(-c3ccccc3)n2)n1	-4.7	-1.5	-11.8	-7.9	1	1
CS(=O)(=O)N(CC(=O)Nc1ccccc1Sc1ccccc1)C1CCCCC1	23.5	41.9	-5.9	-28.0	0.8	0.6
CC(C)(C)c1cc(NCCCn2ccnc2)n2ncc(-c3ccc(Cl)cc3)c2n1	7.8	65.8*	-14.4	14.1	0.9	0.3
O=C(NCc1ccccn1)C1CCN(S(=O)(=O)c2cnc[nH]2)CC1	-12.8	-6.2	/	/	1.1	1.1
O=C(COC(=O)c1cccc(S(=O)(=O)N2CCc3ccccc32)c1)NC1CCS(=O)(=O)C1 (stereo not drawn)	41.6	30.8	-10.2	-11.8	0.6	0.7
CC(Oc1ccc(Cl)cc1Cl)C(=O)NCCN1CCOCC1 (stereo not drawn)	41.7	-19.0	-10.8	-4.3	0.6	1.2
Cc1cc2oc(C(=O)NCc3ccc4c(c3)OCO4)c(C)c2cc1C	49.4	55.1*	-15.7	-21.9	0.5	0.4
CCOc1cc(CNc2cccc3ccccc23)cc(Br)c1OCC(=O)NC(C)(C)C	65.4*	69.8*	-15.0	-0.7	0.3	0.3
O=C(CCNS(=O)(=O)c1ccc(Br)s1)N1CCN(c2ccccc2)CC1	21.5	-49.8	-16.0	-4.8	0.8	1.5
CCOc1ccccc1N1CC(C(=O)Nc2ccccc2N2CCOCC2)CC1=O (stereo not drawn)	7.6	22.4	3.5	-20.4	0.9	0.8
CC(C)Sc1nnc([C@H](C)NC(=O)OC(C)(C)C)o1	56.7*	24.0	-17.2	-10.8	0.4	0.8
COc1cc(OC)c(C(=O)Nc2ncn[nH]2)cc1OC	/	/	-3.8	-2.8	/	/
Brc1ccc(CSc2ncnc3nc[nH]c23)cc1	55.8*	19.0	/	/	0.4	0.8
O=S(=O)(c1ccc(S(=O)(=O)N2CCCN(Cc3ccccc3)C2)cc1)N1CCCCCC1	71.5*	73.6*	-7.6	5.6	0.3	0.3
SMILES	CYP2C19 inhib	CYP2C9 inhib	PLK1 kinase inh	PLK1 PBD inh	CYP2C19 act	CYP2C9 activ
Cn1c(=O)c(C(=O)CSc2nnc(Nc3ccccc3)s2)c(N)n(Cc2ccccc2)c1=O	3.3	72.4*	-9.4	-30.0	1	0.3
O=S(=O)(Nc1nc2ccccc2nc1NCCO)c1cccc(Cl)c1	15.5	98.9*	0.1	15.1	0.8	0
Cc1cccc(C)c1NC(=O)C1(N(Cc2ccco2)C(=O)c2ccccn2)CCCC1	41.3	62.7*	-1.0	-34.2	0.6	0.4
COC(=O)CSC1=C(C#N)C(c2ccsc2)CC(=O)N1 (stereo not drawn)	/	/	-8.2	-12.1	/	/
CCOc1ccc2nc(SCc3ccc(C(=O)OC)o3)[nH]c2c1	82.6*	79.9*	-2.5	-3.2	0.2	0.2
Cc1cc(C)c2c(=O)[nH]c(SCC(=O)Nc3ccc(N(C)C)cc3)nc2n1	41.8	58.3*	40.4	24.4	0.6	0.4
COc1ccc(Cl)cc1NC(=O)CN1CCC(n2nnc3cc(F)ccc32)CC1	75.7*	18.7	-9.9	-19.9	0.2	0.8
COc1ccc(C(=O)Nn2c(SCC(=O)NCc3ccccc3)nc3ccccc3c2=O)cc1	5.1	74.1*	-7.5	-25.4	0.9	0.3
CC(=O)Nc1nc(-c2ccc(Cl)cc2)nc(C)c1C(C)=O	-11.9	13.7	-6.9	1.8	1.1	0.9
CCOC(=O)c1ccc(S(=O)(=O)Nc2cc(C(C)(C)C)no2)cc1	16.2	82.9*	-8.7	-15.6	0.8	0.2
Cc1cccc(NC(=O)CN(C)S(=O)(=O)c2cnc[nH]2)c1	89.6*	93.0*	-8.2	4.0	0.1	0.1
COc1cc(NS(=O)(=O)c2cccc3nsnc23)cc(OC)c1	93.2*	45.3	-1.6	-15.2	0.1	0.5
Cc1ccc(S(=O)(=O)NCCC(=O)NCc2ccc3c(c2)OCO3)cc1C	37.7	-110.8	-6.6	-17.0	0.6	2.1*
Cc1ccc(-c2nnc(SCC(=O)N3CCOCC3)nc2-c2ccc(C)cc2)cc1	13.7	32.6	-1.7	-25.9	0.9	0.7
COc1ccc(N2CCN(c3nc4c(c(=O)n(C)c(=O)n4C)n3CCCc3ccccc3)CC2)cc1	13.1	24.6	/	/	0.9	0.8
COc1cccc(C2CC(C(F)(F)F)n3ncc(C(=O)NCC4CCCO4)c3N2)c1 (stereo not drawn)	32.8	60.4*	-1.7	-15.6	0.7	0.4
Cc1ccccc1-n1c(=O)c2ccccc2n2nnnc12	57.7*	-8.2	-8.3	-6.4	0.4	1.1
O=C(c1ccc(N2CCCC2=O)cc1)N1CCCCCC1	57.6*	1.2	-9.3	31.9	0.4	1
CCOC(=O)CSc1nnc(NCC(=O)OC(C)C)c(=O)[nH]1	-13.4	-20.8	13.5	10.4	1.1	1.2
CCOC(=O)c1sc(NC(C)=O)c(C(=O)OCC)c1C	26.9	23.8	-13.7	-1.5	0.7	0.8
CCOC(=O)c1sc2nccc(N(C)C)c2c1N=CN(C)C	0.1	10.7	-13.3	23.8	1	0.9
CCCOc1ccc(N2C(=O)CC(N3CCC(O)(c4cccc(C(F)(F)F)c4)CC3)C2=O)cc1 (stereo not drawn)	-5.9	28.5	-19.1	5.6	1.1	0.7
CC(C)NC(=O)CSCc1c(F)cccc1Cl	/	/	-3.9	4.6	/	/

From PubChem BioAssay
